The nature of test [1]: BSK_MyoF_SRB: Viability Assessment in the BioMAP Diversity Plus: MyoF Assay (AID 2284267).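 Further: total protein by SRB absorbance in parallel cultures as cytotoxicity measure; cells assessed 24 h after compound addition.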 As to conditions: primary human lung fibroblasts. An outline of the steps: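 Lung fibroblast cultures, 24 h post-dose; fix 10% TCA, stain 0.1% SRB, read 560 nm. Signal = total protein as cytotoxicity measure; fitted relative to DMSO negative control.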
Read-out in test [2]: Matrix Metallopeptidase 1 (MMP1), MMP1 (gene 4312)
Description: BSK_MyoF_MMP1: BioMAP Diversity Plus: MyoF Assay for Matrix Metallopeptidase 1 (MMP1) Biomarker Activity (AID 2284268). The following applies: primary human lung fibroblasts. In outline:
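MMP1 measured by ELISA 24 h after dosing primary human lung fibroblasts; cytotoxicity checked in parallel cultures by sulforhodamine B total-protein staining read at 560 nm.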

Read-out in test [3]: TIMP metallopeptidase inhibitor 1 (TIMP1), TIMP1 (gene 7076)
Put plainly: BSK_MyoF_TIMP1: BioMAP Diversity Plus: MyoF Assay for TIMP metallopeptidase inhibitor 1 (TIMP1) Biomarker Activity (AID 2284269). As to conditions: primary human lung fibroblasts. In outline: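 ELISA read-out of TIMP-1 from primary human lung fibroblast cultures 24 h after compound dosing; gain of signal relative to DMSO vehicle baseline defines activity.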

Read-out in test [4]: Matrix Metallopeptidase 3 (MMP3), MMP3 (gene 4314)
Description: BSK_BF4T_MMP3: BioMAP Diversity Plus: BF4T Assay for Matrix Metallopeptidase 3 (MMP3) Biomarker Activity (AID 2284271). As to conditions: primary human bronchial epithelial cells with fibroblasts. In outline: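 MMP-3 level read by ELISA after 24 h chemical exposure of bronchial epithelial cell/dermal fibroblast co-cultures, fitted upward relative to DMSO. Parallel cultures stained with 0.1% SRB after TCA fixation gauge overt cytotoxicity.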

Read-out in test [5]: Plasminogen Activator Inhibitor-1 (PAI1), SERPINE1 (gene 5054)
Description: BSK_BF4T_PAI1: BioMAP Diversity Plus: BF4T Assay for Plasminogen Activator Inhibitor-1 (PAI1) Biomarker Activity (AID 2284273). The following applies: primary human bronchial epithelial cells with fibroblasts. In outline: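 PAI-1 levels quantified by ELISA 24 h post-dosing in bronchial epithelial cell plus dermal fibroblast cultures. Signal gain referenced to DMSO baseline. Sulforhodamine B total-protein staining of parallel wells checked cytotoxicity.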

Test [6] in a line: BSK_BF4T_SRB: Viability Assessment in the BioMAP Diversity Plus: BF4T Assay (AID 2284274). As to conditions: primary human bronchial epithelial cells with fibroblasts. An outline of the steps: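 Cytotoxicity measured as total protein: cells fixed with 10% TCA, stained with 0.1% SRB, read at 560 nm. Bronchial epithelial/dermal fibroblast co-culture, 24 h after dosing, with positive-direction fitting relative to DMSO.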

Read-out in test [7]: urokinase Plasminogen Activator (uPA), PLAU (gene 5328)
Description: BSK_BF4T_uPA: BioMAP Diversity Plus: BF4T Assay for urokinase Plasminogen Activator (uPA) Biomarker Activity (AID 2284275). The following applies: primary human bronchial epithelial cells with fibroblasts. In outline: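 uPA levels measured by ELISA at 24 hours in BF4T cultures (bronchial epithelial cells plus dermal fibroblasts) and compared with DMSO; cytotoxicity tracked in parallel cultures by sulforhodamine B staining.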

Read-out in test [8]: Interleukin-8 (IL8), CXCL8 (gene 3576)
Description: BSK_IMphg_IL8: BioMAP Diversity Plus: IMphg Assay for Interleukin-8 (IL8) Biomarker Activity (AID 2284277). The following applies: primary human endothelial cells with macrophages. An outline of the steps:
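IL-8 levels were measured by ELISA 24 h after dosing in primary human venular endothelial cell–macrophage cultures, referenced to DMSO; parallel SRB staining monitored overt cytotoxicity.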

Read-out in test [9]: Intercellular Adhesion Molecule 1 (ICAM1), ICAM1 (gene 3383)
Description: BSK_BE3C_ICAM1: BioMAP Diversity Plus: BE3C Assay for Intercellular Adhesion Molecule 1 (ICAM1) Biomarker Activity (AID 2284278).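 Further: cell-surface ICAM-1 protein level quantified by ELISA.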 As to conditions: primary human bronchial epithelial cells. An outline of the steps:
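ELISA read-out of ICAM-1 on human lung bronchial epithelial primary cells, 24 h post-dosing; positive-direction curve fit, DMSO = baseline. SRB total-protein staining of parallel cultures flagged overt cytotoxicity.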

Read-out in test [10]: Interferon-inducible T-cell alpha chemoattractant (ITAC), CXCL11 (gene 6373)
Description: BSK_BE3C_ITAC: BioMAP Diversity Plus: BE3C Assay for Interferon-inducible T-cell alpha chemoattractant (ITAC) Biomarker Activity (AID 2284279). The following applies: primary human bronchial epithelial cells. In outline:
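ELISA read-out of I-TAC after 24 h chemical dosing of human lung primary bronchial epithelial cells; gain-of-signal fit vs DMSO baseline. Parallel SRB total-protein staining (0.1% SRB, 10% TCA fixation, 560 nm) assessed cytotoxicity.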

Read-out in test [11]: Interleukin-8 (IL8), CXCL8 (gene 3576)
Put plainly: BSK_BE3C_IL8: BioMAP Diversity Plus: BE3C Assay for Interleukin-8 (IL8) Biomarker Activity (AID 2284280). As to conditions: primary human bronchial epithelial cells. In outline:
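Primary human bronchial epithelial cells (BE3C system) were exposed to test chemical for 24 h, and IL-8 levels were then measured by ELISA. Activity was fitted in the positive (gain-of-signal) direction against a DMSO negative-control baseline.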

Read-out in test [12]: Epidermal growth factor receptor (EGFR), EGFR (gene 1956)
Description: BSK_BE3C_EGFR: BioMAP Diversity Plus: BE3C Assay for Epidermal growth factor receptor (EGFR) Biomarker Activity (AID 2284281). The following applies: primary human bronchial epithelial cells. In outline:
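Human primary bronchial epithelial cells were exposed to compound for 24 h, and cell-surface EGFR was then quantified by ELISA. Activity was fitted in the positive direction against the DMSO vehicle baseline.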

Read-out in test [13]: KRT18 (gene 3875)
Put plainly: BSK_BE3C_Keratin818: BioMAP Diversity Plus: BE3C Assay for Keratin 818 Biomarker Activity (AID 2284282). As to conditions: primary human bronchial epithelial cells. In outline:
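ELISA read-out of Keratin 8/18 in BE3C human bronchial epithelial cultures, 24 h post-dosing; positive-direction fit vs DMSO baseline.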

Read-out in test [14]: Matrix Metallopeptidase 9 (MMP9), MMP9 (gene 4318)
Description: BSK_BE3C_MMP9: BioMAP Diversity Plus: BE3C Assay for Matrix Metallopeptidase 9 (MMP9) Biomarker Activity (AID 2284283). The following applies: primary human bronchial epithelial cells. In outline: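 Cells were dosed, incubated 24 h, then assayed for MMP-9 by ELISA; activity was fitted upward against DMSO. The system used human lung primary bronchial epithelial cells, with SRB total-protein staining run alongside for cytotoxicity.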

Read-out in test [15]: Plasminogen activator inhibitor-1 (PAI1), SERPINE1 (gene 5054)
Description: BSK_CASM3C_PAI1: BioMAP Diversity Plus: CASM3C Assay for Plasminogen activator inhibitor-1 (PAI1) Biomarker Activity (AID 2284284). The following applies: primary human coronary artery smooth muscle cells.

Read-out in test [16]: Monocyte Chemoattractant Protein-1 (MCP1), CCL2 (gene 6347)
Description: BSK_hDFCGF_MCP1: BioMAP Diversity Plus: hDFCGF Assay for Monocyte Chemoattractant Protein-1 (MCP1) Biomarker Activity (AID 2284285). As to conditions: primary human foreskin fibroblasts. In outline:
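MCP-1 ELISA readout was taken 24 hours after dosing primary human dermal fibroblasts in the hDFCGF system, with DMSO as baseline. Parallel sulforhodamine B staining of total protein tracked overt cytotoxicity.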

Read-out in test [17]: Vascular cell adhesion molecule 1 (VCAM1), VCAM1 (gene 7412)
Description: BSK_IMphg_VCAM1: BioMAP Diversity Plus: IMphg Assay for Vascular cell adhesion molecule 1 (VCAM1) Biomarker Activity (AID 2284286). As to conditions: primary human endothelial cells with macrophages. In outline:
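ELISA read-out of VCAM-1 on venular endothelial cell/macrophage co-cultures at 24 h post-treatment, with DMSO as baseline and positive-direction fitting. Parallel sulforhodamine B total-protein staining (560 nm) served as the overt cytotoxicity measure.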

Read-out in test [18]: Matrix Metallopeptidase 9 (MMP9), MMP9 (gene 4318)
Description: BSK_BF4T_MMP9: BioMAP Diversity Plus: BF4T Assay for Matrix Metallopeptidase 9 (MMP9) Biomarker Activity (AID 2284276). The following applies: primary human bronchial epithelial cells with fibroblasts. In outline:
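MMP-9 levels were measured by ELISA after 24 h exposure of bronchial epithelial cell/dermal fibroblast co-cultures, with DMSO as baseline. Parallel cultures were stained with 0.1% SRB after TCA fixation, read at 560 nm, to flag overt cytotoxicity.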

Read-out in test [19]: Matrix Metallopeptidase 1 (MMP1), MMP1 (gene 4312)
Put plainly: BSK_BF4T_MMP1: BioMAP Diversity Plus: BF4T Assay for Matrix Metallopeptidase 1 (MMP1) Biomarker Activity (AID 2284270). The following applies: primary human bronchial epithelial cells with fibroblasts. An outline of the steps: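 MMP-1 quantified by ELISA in primary human bronchial epithelial/dermal fibroblast co-cultures, 24 hours post-dosing, with DMSO as baseline; parallel sulforhodamine B staining (560 nm) tracks overt cytotoxicity.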

“And” between values parts separate entries of the source, which are not always exact repeats. Equal values may be shown once. Some compounds were tested as several samples or in several runs, with calls that do not always agree. The source made the active and inactive calls. How the source made its calls: active means hit-call score of the fitted dose curve at least 0.9, where 1 is the maximum; inactive means score below 0.9.

With `COC(=O)CCC(F)(F)C(F)(F)C(F)(F)C(F)(F)F`, the result in test [1], in test [2], in test [3], in test [4], in [5] and in test [6] was inactive. Besides, the result in test [7], in test [8], in [9], in test [10], in test [11] and in test [12] was inactive. The outcome in [13], in test [14], in test [15], in [16] and in test [17] was inactive.

As to `O=C(CC(=O)C(F)(F)C(F)(F)F)C(F)(F)F`, the outcome in test [1], in test [2], in test [3], in test [4], in test [5] and in test [6] was inactive. Besides, the result in test [8], in [9], in test [10], in test [11], in [12] and in test [13] was inactive. The result in test [14], in test [15], in test [16] and in test [17] was inactive.

As to `C=CC(=O)OCC(F)(F)C(F)(F)C(F)(F)C(F)(F)C(F)(F)C(F)(F)C(F)(F)F`, the result in test [1], in [2], in [3], in test [4], in [5] and in [6] was inactive. For the same compound, the result in test [8], in test [9], in test [10], in test [11], in test [12] and in test [13] was inactive. Besides, the outcome in test [14], in test [15], in [16] and in [17] was inactive.

Turning to `OCC(F)(F)C(F)(F)C(F)(F)C(F)F`, the outcome in test [1], in test [2], in test [3], in [4], in [5] and in [6] was inactive. Also, the outcome in [7], in [18], in test [8], in test [9], in [10] and in test [11] was inactive. Further, the outcome in test [12], in test [13], in test [14], in test [15], in test [16] and in [17] was inactive. In [11], the AC50 was 14.5 µM (active).

On to `FC(F)(F)C(F)(F)C(F)(F)C(F)(F)C(F)(F)C(F)(F)CC1CO1` (configuration not stated), for which the result in [1], in [2], in test [3], in test [4], in test [5] and in test [6] was inactive. For the same compound, the result in test [7], in [8], in test [9], in test [10], in test [11] and in [12] was inactive. The result in test [13], in test [14], in [15], in [16] and in test [17] was inactive.

For `FC(F)(F)C(F)(F)C(F)(F)C(F)(F)C(F)(F)C(F)(F)C(F)(F)I`, the AC50 is 4.81 µM (active) and 4.71 µM (active) in [1]; 2.4 µM (active) and 2.55 µM (active) in test [2]. The result in test [3], in [19], in test [4], in test [5], in test [6] and in test [8] was inactive. Also, the outcome in test [9], in test [10], in test [11], in [12], in test [13] and in test [14] was inactive. Further, the outcome in test [15], in test [16] and in test [17] was inactive.

The values above are taken from PubChem BioAssay (EPA / NIEHS).
